Activity calls are given as the source filed them. Calls follow the shape of the dose curve; as a rule, active = well fitted curve in the direction sought with a large enough effect; inactive = no such curve, though single readings can be large or run the other way.
Experiment: qHTS profiling of inhibitors of Plasmodium falciparum (3D7) proliferation (acoustic dispense)
Conditions: P. falciparum 3D7 in erythrocytes, SYBR Green, 72 h; series mostly up to 49.8 µM

outcome, inactive:
C=C[C@@H]1CN2CC[C@@H]1C[C@H]2[C@H](O)c1ccnc2ccc(OC)cc12, CCn1nnc2c(N3CCOCC3)nc(-c3ccc(NC(=O)Nc4ccc(C(=O)N5CCN(C)CC5)cc4)cc3)nc21, CCCCCCCCCCOc1cc2c(=O)c(C(=O)OCC)c[nH]c2cc1OCC, Cc1cnc(Nc2ccc(CN3CCOCC3)cc2)nc1Nc1cccc(S(=O)(=O)NC(C)(C)C)c1, Cn1c(=O)n(-c2ccc(C(C)(C)C#N)cc2)c2c3cc(-c4cnc5ccccc5c4)ccc3ncc21, CCN(CC)CCCC(C)Nc1ccnc2cc(Cl)ccc12 (stereo not given), CCN[C@H]1C[C@H](C)S(=O)(=O)c2sc(S(N)(=O)=O)cc21, CCS(=O)(=O)Nc1ccc2[nH]c(O)c(C(=Nc3ccc(CN4CCCCC4)cc3)c3ccccc3)c2c1, CCN(CC)Cc1cc(Nc2ccnc3cc(Cl)ccc23)ccc1O, CC(=NNC(=S)N1CCC1)c1ccccn1, c1cncc(CN2CCC(n3ncc4c(N5CCOCC5)nc(-c5ccc6[nH]ccc6c5)nc43)CC2)c1, CC[C@@]1([C@@H]2O[C@@H]([C@H]3O[C@@](O)(CO)[C@H](C)C[C@H]3C)C[C@H]2C)CC[C@H]([C@]2(C)CC[C@]3(C[C@H](O)[C@@H](C)[C@@H]([C@@H](C)[C@@H](OC)[C@H](C)C(=O)O)O3)O2)O1, CC[C@H]1OC(=O)[C@H](C)C(=O)[C@H](C)[C@@H](O[C@H]2O[C@H](C)C[C@H](N(C)C)[C@@H]2O)[C@](C)(OC)C[C@@H](C)C(=O)[C@H](C)[C@H]2N(CCCCn3cnc(-c4cccnc4)c3)C(=O)O[C@]12C, CCCC[C@@H]1C[C@@H](C(=O)NC([C@H](C)Cl)[C@H]2O[C@H](S)[C@H](O)[C@@H](O)[C@@H]2O)N(C)C1 (stereo not given in full), Cn1cnc(=N)c2[nH]cnc21, COc1ccc(-c2cc3c(C)nc(N)nc3n(C3CCC(OCCO)CC3)c2=O)cn1 (stereo not given), C=CCNC1=C2C[C@@H](C)C[C@H](OC)[C@@H](O)[C@@H](C)C=C(C)[C@H](OC(N)=O)[C@@H](OC)C=CC=C(C)C(=O)NC(=CC1=O)C2=O, CC1(C)N=C(N)N=C(N)N1c1ccc(Cl)cc1, C1CCC(C(CC2CCCCN2)C2CCCCC2)CC1 (stereo not given), COc1ncnc(NS(=O)(=O)c2ccc(N)cc2)c1OC, CN(C)c1ccc(C(=C2C=CC(=[N+](C)C)C=C2)c2ccc(N(C)C)cc2)cc1, Cc1nc2cnc3ccc(C#Cc4cccnc4)cc3c2n1-c1ccc(C(C)(C)C#N)cc1, CN(C)c1ccc2nc3ccc(=[N+](C)C)cc-3sc2c1, CCc1nc(N)nc(N)c1-c1ccc(Cl)cc1, CCC[C@H](Nc1nc(-c2ccc(NC(=O)NCC)c(OC)c2)ncc1C)c1cccnc1, CC(C)N=C(N)N=C(N)Nc1ccc(Cl)cc1, O=C1c2c(O)ccc(O)c2C(=O)c2c(NCCNCCO)ccc(NCCNCCO)c21, CO[C@@H]1C(N(C)C(=O)c2ccccc2)C[C@H]2O[C@]1(C)n1c3ccccc3c3c4c(c5c6ccccc6n2c5c31)C(=O)NC4=O (stereo not given in full), COc1cc(NC(C)CCCN)c2ncccc2c1 (stereo not given), CC(C)n1nc(-c2ccc3oc(N)nc3c2)c2c(N)ncnc21, COC1=C2C[C@@H](C)C[C@H](OC)[C@@H](O)[C@@H](C)C=C(C)[C@H](OC(N)=O)[C@@H](OC)C=CC=C(C)C(=O)NC(=CC1=O)C2=O, CN(C(=O)OC(C)(C)C)[C@@H](Cc1ccc(O[S+](=O)([O-])c2cccc3cnccc23)cc1)C(=O)N1CCN(C(=O)OCc2ccccc2)CC1, CCCCN(CCCC)CCC(O)c1cc2c(Cl)cc(Cl)cc2c2cc(C(F)(F)F)ccc12 (stereo not given)

Activity change, inactive:
CC(Sc1nc2ccccc2[nH]1)C(=O)NN=Cc1cc(Br)ccc1O (stereo not given) 28.2% [at 4.15 µM], CCC(C=C[C@@H]1OC(=O)C=C[C@H]1C)=C[C@H](C)CC=CC(C)=C[C@@H](C)C(=O)[C@@H](C)[C@H](O)[C@@H](C)CC(C)=CC(=O)O 22.5% [at 1.88 µM]

— PubChem BioAssay AID743364 (National Center for Advancing Translational Sciences (NCATS), 2014)
